Source: PubChem
Most compounds without a hit are left out; they make up all but 10% or so of the library.
Pf growth 96h: Primary qHTS for delayed death inhibitors of the malarial parasite plastid, 96 hour incubation | P. falciparum luciferase reporter growth, 96 h | Potency, µM (doses to about 28.7 µM), without a hit: at the top dose activity change, negative = inhibition, hits mostly inhibitors | 320,000 compounds, 6.9% hits | AID 504834, 2011; active means well fitted inhibition curve with a large enough effect; inconclusive means small, poorly fitted or top-dose-only effect, or another doubt; inactive means no such curve, though single readings can be large or run the other way; further: on the % scale 0 is the no-effect control and ±100 the full control effect
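Compounds incubated with erythrocytes infected by luciferase-expressing P. falciparum (2% hematocrit, 0.05% parasitemia final) for 96 hours, 37 C in 5% CO2. Growth inhibition scored as decreased luciferase luminescence.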
SARS PLP yeast: qHTS of Yeast-based Assay for SARS-CoV PLP; 330,000 compounds, 0.19% hits; Potency, µM (highest dose often 32.9 µM), for inactives: at the top dose activity, positive = growth rescue, most hits filed as activators; AID 485353, 2010; S. cerevisiae expressing SARS-CoV PLpro, growth rescue; further: 0% is about no effect; nearly all actives have a fitted effect of over 55% in size
Pf growth 48h: Primary qHTS for delayed death inhibitors of the malarial parasite plastid, 48 hour incubation; 310,000 compounds, 5.9% hits; Potency, µM (highest dose often 28.7 µM), inactives show at the top dose activity change, negative = inhibition, hits mostly inhibitors; P. falciparum luciferase growth in erythrocytes, 48 h; active means well fitted inhibition curve with a large enough effect; inconclusive means small, poorly fitted or top-dose-only effect, or another doubt; inactive means no such curve, though single readings can be large or run the other way; further: on the % scale 0 is the no-effect control and ±100 the full control effect
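A one-generation exposure of luciferase-tagged malaria parasites in RPMI 1640/Albumax erythrocyte culture, 37 C and 5% CO2. Inhibition is inferred from decreased luminescence after adding detection reagent.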
NS1 function inh: qHTS Assay for Inhibitors of Influenza NS1 Protein Function | Potency, µM (top dose mostly 46.1 µM), for inactives: top-dose activity, positive = more growth | 270,000 compounds, 0.4% hits | AID 2326, 2010; further: actives are rising curves; nearly all actives have a fitted effect of over 50% in size
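Growth recovery, yeast-based: influenza A NS1 expressed in S. cerevisiae causes slow growth, and suppressors are detected by OD600. The parent strain without NS1 is used as positive control.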
Numbers without * were called inactive; ? = inconclusive; . = no result given; [ ] = dose if it differs, or a comment. Unless noted, the call rests on the fitted dose curve. Potency means the concentration at half of the fitted maximal effect.

SMILES | Pf growth 96h | SARS PLP yeast | Pf growth 48h | NS1 function inh
O=C(Cc1ccccc1)N[C@@H](Cc1ccc(O)cc1)C(=O)O | 73.6% | -0.3% | 42.8% | 0.9%
COC(=O)c1sc2nc(C)cc(C)c2c1N | 6.6% | -0.3% | 43.5% | 3.1%
COc1ccc(N2CCN(C(=O)c3ccccc3NS(=O)(=O)c3ccc(C)cc3)CC2)cc1 | -20.9% | -0.4% | -29.8% | -1.6%
O=C(NNC(=O)c1cccs1)c1ccc2ccccc2c1 | 1.65µM* | -1.5% | 60.0% | 0.5%
O=S(=O)(c1ccccc1)N1CCN(C(=S)Nc2ccc(F)cc2)CC1 | ? | -13.4% | ? | 9.0%
COc1ccc(-c2nn(Cc3ccccc3)cc2C(=O)N2CCN(c3ncccn3)CC2)cc1 | ? | -0.7% | 13.1µM* | .
CCOC(=O)C1CCCN(C(=O)c2cc3c(OC)c(OC)c(OC)cc3[nH]2)C1 (stereo unspecified) | 8.8% | -5.4% | -37.7% | 4.2%
Cc1cc(NC(=O)CSCC(=O)Nc2cccc(S(=O)(=O)N3CCCCCC3)c2)no1 | -20.8% | -0.5% | ? | .
Cc1ccc(OCC(=O)N(Cc2cccc(F)c2)C2CCS(=O)(=O)C2)cc1 (stereo unspecified) | 10.4µM* | 7.2% | ? | -6.0%
COc1ccc(S(=O)(=O)NCC(c2ccc(F)cc2)N2CCOCC2)cc1Br (stereo unspecified) | 57.1% | -0.7% | -10.6% | .
COc1ccc(C(=O)N2CCOC2CNC(=O)C(=O)NCCc2ccccc2OC)cc1 (stereo unspecified) | -0.8% | 0.0% | ? | 2.3%
COc1ccc(NC(=O)CSc2nnc3c4c(nc(-c5ccccc5)n23)CC(C)(C)OC4)cc1 | ? | 28.5% | -103.7% | 10.8%
O=C(Nc1ccccc1F)N(Cc1ccc(F)cc1)Cc1nc2ccccc2c(=O)[nH]1 | ? | -1.0% | 4.0% | 7.7%
Cc1c(Cc2ccccc2)c(=O)oc2cc(OCC(=O)c3ccccc3)ccc12 | -28.0% | 19.6% | 10.3% | -2.7%
CCOC(=O)c1[nH]c(C)c(C(=O)N2CCN(c3cccc(Cl)c3)CC2)c1C | 0.0% | -1.0% | 10.4µM* | -34.7%
O=S(=O)(NCCC1=CCCCC1)c1ccc(Br)cc1 | -6.5% | 0.9% | 8.3% | -47.9%
COc1cc2c(cc1OC)C(SC)=NC1(CCCC1)C2 | -22.5% | -0.8% | 10.4µM* | -6.2%
COc1cc(C)nc(N2CCC(C(N)=O)CC2)n1 | 9.28µM* | 7.7% | 9.2% | 0.2%
CC(CC(F)(F)F)N1CCC(n2nccc2NC(=O)CCCc2ccccc2)CC1 (stereo unspecified) | ? | 2.9% | 4.4% | 15.8%
CCOc1cc(/C=C/c2cccc[n+]2C)ccc1O | 8.28µM* | -2.5% | 9.28µM* | -40.2%
COc1ccc(CNC(=O)c2ccc(Cn3nc(C)cc3C)o2)cc1 | 1.47µM* | 4.0% | 3.5% | 10.2%
Cc1ccccc1N=C/C=C1\N(C)c2ccccc2C1(C)C | . | -7.4% | -5.8% | 6.4%
Cc1ccc(NC(=O)CSc2nc(NS(=O)(=O)c3ccc(C)cc3)cc(=O)[nH]2)cc1 | . | -3.7% | 5.22µM* | 3.8%
C=CCOC(=O)C1=C(C)NC(SCC)=C(C#N)C1c1ccc(Cl)cc1 (stereo unspecified) | 10.4µM* | -28.7% | ? | 0.1%
CCCCSc1cnn(-c2ccccc2)c(=O)c1SCCCC | 11.7µM* | -26.8% | 11.7µM* | 0.2%
CCC(C(=O)NCCCN1CC(C)CC(C)C1)n1ncn2c(cc3occc32)c1=O (stereo unspecified) | ? | 2.6% | ? | -3.7%
Cc1onc(-c2c(F)cccc2Cl)c1C(=O)Nc1ccc(Cl)c(S(=O)(=O)N(C)C)c1 | ? | 0.4% | ? | .
C#CCOCCOCCOCCNc1nc(N2CCN(C(=O)[C@H]([C@@H](C)CC)n3cc(CCCN=C(N)N)nn3)CC2)nc(N2CCN(C(=O)[C@H](C)n3cc(CCCN=C(N)N)nn3)CC2)n1 | 0.165µM* | 9.2% | ? | 8.3%
O=C(C1CC1)N1CCc2cc(Br)cc(S(=O)(=O)NCCCN3CCCC3)c21 | 9.28µM* | -1.5% | -1.5% | 1.4%
COC(=O)c1ccc(NC(=O)C2CCN(C(=O)Nc3ccccc3)CC2)cc1 | 4.65µM* | 10.2% | ? | .
